This is part of a sample that, as a whole, favours compounds with a hit. Of some 83,000 tested, about 20% had one in any assay.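 Interpretation: 100, growth as untreated; towards 0, rising growth inhibition; 0, no net growth; 0 to -100, cell death. Compounds scoring below 10 were considered active.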 A number with no mark means an inactive call. Calls of active or inactive are those of the source.
Legend:
Experiment in all cases: NCI-60 one-dose screen, 48 h (100 = growth as untreated, 0 = no growth, -100 = all killed)
Conditions in all cases: 10 µM unless noted
[1] = system: BT-549 breast
[2] = system: MDA-MB-435 melanoma
[3] = system: SW-620 colon
[4] = system: MCF7 breast
[5] = system: HCT-116 colon
[6] = system: HCC-2998 colon
[7] = system: KM12 colon

SMILES | growth [1] | growth [2] | growth [3] | growth [4] | growth [5] | growth [6] | growth [7]
COc1cc2nc3cc([N+](=O)[O-])ccc3c(NCCNCC(C)O)c2cc1OC (stereo not drawn) | -40.5% (active) | -87.6% (active) | -4.13% (active) | -13.3% (active) | -18.8% (active) | -47.8% (active) | -11.9% (active)
COc1ccc(-c2nc3c(ncc4ccc(=O)[nH]c43)s2)cc1 | 86.4% | 80.6% | 66.5% | 62.5% | 79.2% | 91% | 64.8%
CC(=O)c1c(C)nc(SCC(=O)Nc2cccc(O)c2)n1-c1ccc(Cl)cc1 | 93.1% | 84.7% | 87.3% | 91.1% | 94.8% | 99.3% | 93.7%
Clc1ccc2c(c1)C(c1c[nH]c3ccccc13)(c1c[nH]c3ccccc13)CCO2 | 77.2% | 94.9% | 87.4% | 103% | 56.5% | 112% | 78.2%
O=C(Nc1cccc(-c2ccc(N3CCOCC3)nn2)c1)Nc1cccc(C(F)(F)F)c1 | 40.9% | 69.7% | 110% | 55.3% | 68.2% | 109% | 55.5%
C=CCSc1nnc(NC(=O)CCl)s1 | 79% | 90.8% | 105% | 90.1% | 86.3% | 130% | 95.3%
Cc1ccccc1/C=C/C(=O)c1cccc(OCCCOc2cccc(C(=O)/C=C/c3ccccc3C)c2)c1 | 96.7% [3 µM] | 97.7% [3 µM] | 93.3% [3 µM] | 13.5% [3 µM] | 38.2% [3 µM] | 91.2% [3 µM] | 95.4% [3 µM]
Clc1ccc(/C=N\N=C\c2ccc(Cl)c(Cl)c2)cc1Cl | 74.2% | 101% | 53.8% | 72.8% | 53.3% | 96.1% | 101%
COc1ccc2c(c1)CC[C@H](O)/C2=C/c1cc(OC)c(OC)c(OC)c1 | 4.02% (active) | -54.4% (active) | 21.1% | 16% | 2.27% (active) | 22.1% | 10.8%
COC(=O)/C=C1/SC(=Nc2ccc(C(F)(F)F)cc2)N(CCc2c[nH]c3ccc(O)cc23)C1=O | -32.7% (active) | 24% | 3.9% (active) | 12.5% | -71.9% (active) | -61.4% (active) | 18.3%
COc1ccc(-c2nc3cc(C(=O)NCc4ccccc4)ccc3n2C2CCCCC2)cc1 | 80.9% | 81.7% | 94.9% | 76.6% | 82.9% | 79.3% | 57.4%
N#Cc1nc(-c2ccc(F)cc2)oc1S(=O)(=O)N1CCCCC1 | 80% | 83.8% | -72.2% (active) | 56% | -19.4% (active) | 105% | 99.1%
Fc1ccc(CNc2c3ccccc3nc3ccccc23)c(F)c1 | 82.8% | 66.5% | 29.8% | 10.2% | 14.2% | 41.3% | 60%
CCCNc1nc2ccccc2c2c1S(=O)(=O)c1ccc(Cl)cc1C2=O | 23% | 12.2% | -4.27% (active) | 8.27% (active) | 5.94% (active) | 16.2% | 17.1%
CCSc1nc2scc(C)c2c(=O)[nH]1 | 96.8% | 105% | 104% | 96.3% | 101% | 106% | 103%
COc1cc(C2CC(c3ccc(Nc4nc(Nc5ccc(Cl)cc5)nc(Nc5ccc(Cl)cc5)n4)cc3)=NN2C(C)=O)cc(OC)c1OC (stereo not drawn) | 104% | 89.1% | 106% | 89% | 84.9% | 100% | 106%
COc1cc2c(c(OC)c1OC)CCC(c1cccc(C(=O)Nc3ccc(C#N)cc3)c1)O2 (stereo not drawn) | 27.2% | 36.6% | 86.7% | 32.5% | 48.8% | 73.1% | 60.6%
Clc1cc(Cl)c(Cl)c(-c2nnc(SCc3ccncc3Br)o2)c1 | 99% | 98.4% | 96.5% | 91.8% | 88.8% | 58.6% | 96.2%
CCOC(=O)c1ccc2c(c1)nc(-c1ccccc1)n2C1CCCCC1 | 93% | 102% | 111% | 93.3% | 63.7% | 91.6% | 95.1%
CSc1nnc(-c2cc3c([nH]c4ccccc43)c(-c3cccc(O)c3)n2)n1-c1ccccc1 | 37.6% | -49.9% (active) | 31.3% | 13.2% | 18.3% | 67.3% | 21.6%
Nc1c(C(=O)Nc2ccncc2)sc2nc3c(cc12)C(O)CCC3 (stereo not drawn) | 113% | 101% | 99.7% | 93.8% | 83.4% | 96.7% | 109%
S=c1sc2c(Cl)nc(-c3cccnc3)nc2n1-c1ccccc1 | 27.9% | 41.2% | 0.199% (active) | 3.63% (active) | 1.57% (active) | 39.6% | 46.3%
COc1ccc(CN2c3ccccc3Sc3ccccc32)cc1F | 49.9% | -33.5% (active) | 23.8% | 16% | 8.54% (active) | 17.8% | 14%
Cc1ccc(-c2nc(N3CCCNCC3)c3oc(-c4ccc(C)cc4)nc3n2)cc1 | 90.2% | 70.8% | -49.7% (active) | -64.8% (active) | 27.5% | 40.9% | 11.3%
CC1OC(n2c3ccccc3c3c4c(c5c6ccccc6[nH]c5c32)C(=O)N(CCN2CCCC2)C4=O)CC(O)C1O (stereo not drawn) | 65.6% | 41.8% | 17.7% | 9.93% (active) | 25.8% | 22% | 26.3%
CCN(CC)Cc1cc(C=C2C(=O)NC(=S)NC2=O)cc(OC)c1O | 110% | 105% | 107% | 97.6% | 114% | 118% | 111%
COc1ccc(F)cc1/C=C/C(=O)/C=C(/C=C/c1cc(F)ccc1OC)OB(F)F | 33.7% | 2.57% (active) | 14.1% | 29.2% | 0.9% (active) | 104% | 73.6%
COCCn1cc(-c2csc(-c3cn(C)c4ccc(Br)cc34)n2)c2cccnc21 | 64.6% | 61.2% | 21.9% | 50.2% | 49.2% | 25.7% | 23.8%
O=C(NCCCl)Nc1ncccc1OCc1ccccc1 | 105% | 97.1% | 99% | 96.3% | 101% | 102% | 108%

From PubChem BioAssay (NCI)
